The source of these data is PubChem BioAssay AID588719 (Southern Research Specialized Biocontainment Screening …, 2011).

The whole screen tested about 1,500 compounds, of which about 920 (61%) were called active. How the calls were made is not given here. The set was probably picked from earlier hits. The list shows a part of the results. Results with a measured potency or affinity are listed apart.

The nature of this assay: Vero 76 cell cytotoxicity, dose response, cytotoxicity control for VEEV inhibitor project (AID 588719). As to conditions: Vero 76 cells viability, cytotoxicity counter-screen; series mostly up to 25 µM.
As to `Cc1ccc([C@H]2C[C@@H](O)[C@H](n3cc(COC(=O)c4ccccc4)nn3)CN2CC2CCCCC2)cc1`, the compound was classed as inactive.

On to `COc1ccc(CN(C)[C@H]2C[C@H]3c4[nH]c5ccccc5c4CCN3C[C@H]2[C@H](C)O)cc1`, for which the result was inactive.

As to `CCCc1ccc(-c2cc(C(=O)NCCc3ccc(S(N)(=O)=O)cc3)c3ccccc3n2)cc1`, the compound was classed as inactive.

As to `CC(=O)Nc1ccc(CCNC(=O)c2ccc3ccccc3c2O)cc1`, the result was inactive.

As for `CCOC(=O)c1ccc(-c2ccc(/C=N/NC(=O)c3cncc(Br)c3)o2)cc1`, the compound was classed as inactive.

With `Cc1cc(N/N=C/c2ccc3c(c2)OCO3)nc2ccccc12`, the call was inactive.

Consider `CC(C)Oc1ccccc1-c1cc(C(=O)N/N=C/c2cccnc2)c2ccccc2n1`, for which the result was inactive.

Consider `CN(C)c1nc(OCCOC(=O)COc2ccc(Cl)cc2Cl)nc(N(C)C)n1`, for which the call was inactive.

As to `COc1ccc(CCNC(=O)c2cc3c(=O)n4cccc(C)c4nc3n(CCCN3CCOCC3)c2=N)cc1`, the result was inactive.

Regarding `O=C(CCNC(=O)c1ccc(Cl)cc1)NC1CCCc2ccccc21` (configuration not stated), the call was inactive.

As to `CCOc1ccccc1N1CCN(Cc2cn[nH]c2-c2ccc(F)cc2)CC1`, the compound was classed as inactive.

For the compound `COc1cccc2sc(N(CCCN(C)C)C(=O)c3ccc(S(=O)(=O)N4CCCc5ccccc54)cc3)nc12`, the compound was classed as inactive.

With `Cc1nc(SCC(=O)Nc2ccccc2Cl)c2c(C)c(C)sc2n1`, the outcome was inactive.

Regarding `Cc1ccc(CCNc2ccc3ccccc3c2)cn1`, the call was inactive.

Take `CN(C)CC(O)COc1ccc(C(C)(C)c2ccc(OCC(O)CN(C)C)cc2)cc1` (configuration not stated): the compound was called inactive.

For `CC(C)Cc1nc2oc3c(NCC(C)O)ncnc3c2c2c1CCCC2` (configuration not stated), the call was inactive.

For `Cc1cc(C(C)(C)C)cc(C)c1CCNC(=O)c1ccc[n+]([O-])c1`, the compound was classed as inactive.

`CCN(CC(=O)Nc1ccc(NC(C)=O)cc1)C(=O)c1cc2c(s1)CCCC2`: the result was inactive.

Take `CCOC(=O)c1ccccc1NC(=O)CSc1nc2ccccc2c(=O)n1CCCN1CCOCC1`: the call was inactive.

For the compound `CCOC(=O)Cn1c(-c2nonc2NC(=O)c2ccccc2F)nc2ccccc21`, the compound was called inactive.

Take `S=c1[nH]nc(-c2ccccn2)n1/N=C/c1ccc(-c2ccccc2Cl)o1`: the result was inactive.

Consider `COc1ccc(CCNC(=O)c2cc3c(=O)n4ccccc4nc3n(Cc3ccco3)c2=N)cc1OC`, for which the outcome was inactive.

Turning to `CCOc1ccc(CCNC(=O)CCc2nc3ccccc3[nH]2)cc1OCC`, the compound was called inactive.

`COc1ccc([C@H]2C[C@H](n3cc(-c4ccc(F)cc4)nn3)[C@@H](O)CN2C(=O)C2CCCCC2)cc1`: the outcome was inactive.

For `COc1ccc(C2c3[nH]c4ccccc4c3CCN2Cc2ccoc2)c(F)c1` (configuration not stated), the compound was called inactive.

Turning to `Fc1ccc(C2c3[nH]c4ccccc4c3CCN2Cc2cccn2-c2ncccn2)cc1` (configuration not stated), the compound was classed as inactive.

`O=C(CCNC(=O)c1ccc(Br)cc1)NC1CCCc2ccccc21` (configuration not stated): the compound was classed as inactive.

As to `CN1CCC(N(C)S(=O)(=O)c2ccc(NC(=O)COc3ccc(Cl)cc3)cc2)CC1`, the compound was called inactive.

As for `CCN1CCN(c2sc(S(C)(=O)=O)nc2S(=O)(=O)c2ccc(C)cc2)CC1`, the result was inactive.

In the case of `O=C1[C@H]2[C@@H](c3ccccc3)N[C@]3(CCCN(Cc4ccc(Br)cc4)C3=O)[C@H]2C(=O)N1Cc1ccccc1`, the compound was classed as inactive.

Consider `CCOC(=O)NC(C(Cl)(Cl)Cl)S(=O)(=O)c1ccccc1` (configuration not stated), for which the result was inactive.

Consider `Nc1ccc2nc(-c3cccc(-c4nc5ccc(N)cc5[nH]4)c3)[nH]c2c1`, for which the result was inactive.

For `O=C(COC(=O)Cc1ccc(S(=O)(=O)N2CCOCC2)s1)Nc1ccccc1Cl`, the call was inactive.

Regarding `O=C(COC(=O)c1ccc(Br)o1)Nc1cccc(S(=O)(=O)N2CCOCC2)c1`, the result was inactive.

Regarding `CC1(C)CC2(OC2c2ccccc2[N+](=O)[O-])C(=O)c2ccccc21` (configuration not stated), the compound was called inactive.

For the compound `[O-][n+]1c(/C=C/c2ccccc2)ccc2ccccc21`, the call was inactive.

Turning to `CCOC(=O)C(=Cc1ccc(-n2ccnc2)cc1)C(=O)OCC`, the compound was classed as inactive.

Consider `CCOC(=O)C(=Cc1ccc(-c2ccsc2C(=O)OC)o1)C(=O)OCC`, for which the call was inactive.

`O=C(O)C1CCN(C(=O)c2cc(F)cc3c2OCOC3)CC1`: the compound was called inactive.

For `Cc1ccc2c(c1)CCCN2S(=O)(=O)c1cccc(C(=O)Nc2ccccc2C(=O)O)c1`, the compound was called inactive.

Regarding `O=C(O)C1CC=CCC1C(=O)Nc1ccc(S(=O)(=O)N2CCCc3ccccc32)cc1` (configuration not stated), the compound was called inactive.

`Cc1cc2c(c(/C=C/C(=O)c3ccccc3)c1)OC1(C=C2)Oc2ccccc2C(=O)N1C` (configuration not stated): the call was inactive.

Take `CN(C)CCNC(=O)c1onc(CSc2ccc(F)c(F)c2)c1C(=O)NCCN(C)C`: the outcome was inactive.

With `O=C(Oc1ccc2ccccc2c1Cl)N1CCCC1`, the result was inactive.

Consider `C=CCn1c(SCC(=O)NC23CC4CC(CC(C4)C2)C3)nc(O)cc1=O`, for which the call was inactive.

Regarding `O=C(NCc1cccnc1)c1ccc(NS(=O)(=O)c2cccc([N+](=O)[O-])c2)cc1`, the compound was called inactive.

For the compound `Fc1ccccc1CSc1ncnc2c1ncn2C1CCCO1` (configuration not stated), the compound was called inactive.

For `N#C/C(=C\c1c(Oc2ccccc2Cl)nc2ccccn2c1=O)C(=O)NC1CCS(=O)(=O)C1` (configuration not stated), the compound was called inactive.

On to `COc1cccc2c1C(=O)c1c(O)c3c(c(O)c1C2=O)C[C@@](O)(C(=O)CO)C[C@@H]3OC1CC(N)C(O)C(C)O1` (some centres not stated), for which the compound was called inactive.

With `Cc1cccc(CS(=O)(=O)c2ncc(Cl)c(C(=O)Nc3ccc(F)cc3)n2)c1`, the outcome was inactive.

`c1ccc2c3c([nH]c2c1)C1(CCNCC1)NCC3`: the compound was called inactive.

Take `CC[C@@H](C)[C@H](NC(=O)OC(C)(C)C)c1nnc(S(=O)(=O)Cc2cc(C)ccc2C)o1`: the outcome was inactive.

For the compound `CCC(=O)Nc1nnc(SCC(=O)c2ccc3c(c2)Cc2ccccc2-3)s1`, the call was inactive.

Consider `CC(=O)Nc1nnc(SCC(=O)c2ccc3c(c2)Cc2ccccc2-3)s1`, for which the outcome was inactive.

On to `CCOC(=O)c1c[nH]n2c(=O)cc(C)nc12`, for which the call was inactive.

For `Cc1cc(C)n(-c2nc(N(c3ccccc3)c3ccccc3)nc(-n3nc(C)cc3C)n2)n1`, the outcome was inactive.

With `O=C(CCS(=O)(=O)c1ccccc1)Nc1nnc(C(F)(F)F)s1`, the compound was called inactive.

Consider `Cc1ccc(CSCC(=O)Nc2ccccc2C(=O)O)cc1`, for which the compound was classed as inactive.

As for `C/C=C/c1cc(CN2CCN(c3ccccc3)CC2)c(O)c(OC)c1`, the outcome was inactive.

On to `CC(C)CCn1nnnc1CN1CCN(c2ccccc2)CC1`, for which the result was inactive.

`CC(=O)OCC1CC(COC(C)=O)C(COC(C)=O)CC1COC(C)=O` (configuration not stated): the compound was classed as inactive.

Take `S=c1[nH]nc(-c2cccc(Cl)c2)n1/N=C/c1ccc(-c2ccccc2Br)o1`: the outcome was inactive.
